Results: PubChem BioAssay AID493151 (Sanford-Burnham Center for Chemical Genomics, 2011)
About 860 (61%) of roughly 1,400 compounds were called active.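 The calls were made as follows: active = inhibition reaching a set limit, 80% of the first screen's cutoff, at 20 µM in any replicate; inactive = the rest.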 The set was probably picked from earlier hits. A selection follows.

Each compound was assayed against DNA dC->dU-editing enzyme APOBEC-3A (Homo sapiens) (UniProt P31941) (assay: A3A ssDNA deamination blockers, replicate testing – biochemical, single concentration, fluorescence readout, selectivity assay for APOBEC3G inhibitor project, confirmation (AID 493151;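 also: plate controls were DMSO wells with A3A for no effect and wells lacking A3A enzyme for full effect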)). Settings: recombinant A3A, ssDNA deaminase UDG fluorescence assay; at 20 µM; active compounds read high.
DNA dC->dU-editing enzyme APOBEC-3A (Homo sapiens), sequence (P31941 whole entry, looked up): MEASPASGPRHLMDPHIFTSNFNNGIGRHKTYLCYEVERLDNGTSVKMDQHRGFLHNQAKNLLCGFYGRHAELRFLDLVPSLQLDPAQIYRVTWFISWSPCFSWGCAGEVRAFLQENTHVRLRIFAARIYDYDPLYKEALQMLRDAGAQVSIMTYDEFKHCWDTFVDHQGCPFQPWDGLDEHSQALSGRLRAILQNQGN

`N#Cc1ccccc1CN1C(=O)S/C(=C/c2cccn2-c2cccc(C(=O)O)c2)C1=O` was tested. Which inhibition did it give?
The inhibition was 53.8% (active).

With `S=C(Nc1cccnc1)Nc1ccccn1` as the compound, how does the inhibition read?
The inhibition was -2% (inactive).

Which inhibition does the source give for `COc1ccc(CNc2nnnn2C)cc1` here?
Its inhibition is -3.03% (inactive).

Which inhibition does the source give for `Cc1ccc(C2=C/C(=C\c3cccnc3)C(=O)O2)cc1` here?
The inhibition was 19.7% (inactive).

How did the inhibition turn out when `O=C(Nc1cccc(-c2nc3ccccc3[nH]2)c1)c1ccc(C(=O)Nc2cccc(-c3nc4ccccc4[nH]3)c2)cc1` was run?
The inhibition was 6.82% (inactive).

For `CCN(CC)CCCNC(=O)CCn1nc(-c2ccc(Cl)cc2)ccc1=O`, which inhibition is on record?
Its inhibition is -4.91% (inactive).

`CCN1C(=NCCc2cccnc2)N[C@@H](c2ccccc2)[C@H](C(=O)OC)[C@H]1C` was tested. Which inhibition did it give?
The inhibition was 61.1% (active).

With `O=C(CSc1nccc(=O)[nH]1)Nc1ccc(N2CCOCC2)c(Cl)c1` as the compound, how does the inhibition read?
Its inhibition is 18.1% (inactive).

How did the inhibition turn out when `CCCc1nc(-c2cc3cc(C)ccc3[nH]c2=O)no1` was run?
The inhibition was 67.6% (active).

For `CS(=O)(=O)c1ccc2c(c1)SC1=NC(=O)/C(=C/c3ccco3)C(=N)N12`, which inhibition is on record?
Its inhibition is 33.9% (active).

Which inhibition does the source give for `Cc1csc(SCC(=O)Nc2sccc2C#N)n1` here?
Its inhibition is 0.02% (inactive).

How did the inhibition turn out when `O=C(CSc1nc2ccccc2c(=O)[nH]1)Nc1nc(-c2ccc(Br)cc2)cs1` was run?
Its inhibition is 42.3% (active).

`Cc1snc(SCc2c(F)cccc2Cl)c1C#N` was tested. Which inhibition did it give?
Its inhibition is 30.3% (inactive).

For `C[N+](C)(CCCCCC[N+](C)(C)CCCN1C(=O)c2cccc3cccc(c23)C1=O)CCCN1C(=O)c2cccc3cccc(c23)C1=O`, which inhibition is on record?
The inhibition was 35.2% (active).

Which inhibition does the source give for `CCCCCCCC[n+]1cccc(C(=O)N2c3c(nc(N)[nH]c3=O)NC(C)C2C)c1` (centres undefined) here?
The inhibition was 69.9% (active).

For `COc1ccc(Br)cc1CN(C)C(=O)C1CC(=O)N(C2CCCC2)C1` (centres undefined), which inhibition is on record?
The inhibition was 27.6% (active).

`CCN1C(=NCC(C)C)N[C@@H](CCc2ccccc2)[C@H](C(=O)NCC(C)C)[C@H]1C` was tested. Which inhibition did it give?
The inhibition was 37.8% (active).

`CCNC(=O)COC(=O)CCNC(=O)c1cccc(C)c1` was tested. Which inhibition did it give?
Its inhibition is 25.7% (active).

Which inhibition does the source give for `COc1ccc(NC(=O)CN(C)C(=O)/C=C/c2cn(Cc3ccccc3)nc2-c2cccnc2)cc1` here?
The inhibition was 30.7% (inactive).

How did the inhibition turn out when `COc1ccccc1CCNC(=O)C1CCN(C(=O)/C=C/c2ccccc2)CC1` was run?
The inhibition was 36.9% (active).

For `CCCCNC(=O)CSc1nc2ccc(NC(=O)CSc3nnc(N)s3)cc2s1`, which inhibition is on record?
The inhibition was 49.7% (active).

How did the inhibition turn out when `CC(=O)Nc1ccc(NC(=O)C2CCCN(S(=O)(=O)c3ccc(Cl)cc3)C2)cc1` (centres undefined) was run?
The inhibition was -5.52% (inactive).

With `O=C(c1ccc(CS(=O)(=O)c2ccccc2)o1)N1CCN(c2ccccc2)CC1` as the compound, how does the inhibition read?
Its inhibition is 31.7% (active).

Which inhibition does the source give for `COc1ccc2[nH]c(=O)c(-c3noc(-c4ccc(F)cc4)n3)cc2c1` here?
Its inhibition is 5.11% (inactive).

Which inhibition does the source give for `CCN(CC)CCOC(=O)c1ccc(NC(=O)CNC(=O)c2ccccc2)cc1` here?
Its inhibition is 2.53% (inactive).

For `CC1(C)CC(N2CCN(C(c3ccccc3)c3ccccc3)CC2)=CC(=[N+]2CCCCC2)C1`, which inhibition is on record?
Its inhibition is 58.7% (active).

With `CSc1nnc(-c2ccncc2)n1CCCN1CCCC1=O` as the compound, how does the inhibition read?
Its inhibition is 72.4% (active).

`C[N+]1(CCNC(=O)/C=N/O)CCCCC1` was tested. Which inhibition did it give?
The inhibition was 73.9% (active).

With `O=C(N/N=C\c1cccnc1)c1cc(-c2ccccc2)nc2c(Cl)cccc12` as the compound, how does the inhibition read?
Its inhibition is -3% (inactive).

With `CC1(C)Oc2ccc3ccc(=O)oc3c2/C(=C/NCCO)C1=O` as the compound, how does the inhibition read?
Its inhibition is 71.5% (active).

Which inhibition does the source give for `COC(=O)C1=C(C)N(Cc2ccccc2)C(=NCCCOC(C)C)N[C@H]1c1ccccc1` here?
Its inhibition is 77.1% (active).

How did the inhibition turn out when `CC(Oc1ccc(F)cc1)C(=O)Nc1cc(S(=O)(=O)N2CCOCC2)ccc1N1CCN(C)CC1` (centres undefined) was run?
Its inhibition is 55.2% (active).

Which inhibition does the source give for `CCN1C(=NCc2ccc(OC)cc2)N[C@@H](CCc2ccccc2)[C@H](C(=O)NCc2ccc(OC)cc2)[C@H]1C` here?
The inhibition was 32.8% (active).

For `COc1ccc(C)cc1NC(=O)CCCN1C(=O)NC(C)(C)C1=O`, which inhibition is on record?
Its inhibition is 48.1% (active).

`CC1=NN(C(=O)CCc2ccccc2O)C(O)(C(F)(F)F)C1` (centres undefined) was tested. Which inhibition did it give?
Its inhibition is 21.4% (inactive).

How did the inhibition turn out when `NS(=O)(=O)c1cc(C(=O)OCC(=O)NNC(=O)c2ccccc2)ccc1Cl` was run?
The inhibition was 8.76% (inactive).

`Cc1ccc(CCCOC(=O)C[N+]2(C)CCCCC2)cc1` was tested. Which inhibition did it give?
Its inhibition is 81.4% (active).

With `CSc1nnc(SCc2nc3sc(C(=O)O)c(C)c3c(=O)[nH]2)s1` as the compound, how does the inhibition read?
Its inhibition is 68.9% (active).

With `COc1ccc(Cc2nnc(NC(=O)c3ccc(OC)cc3OC)s2)cc1` as the compound, how does the inhibition read?
The inhibition was -9.68% (inactive).

`Cc1cc2c(cc1C)[n+](C)cn2CC(O)COCC1CC=CCC1` (centres undefined) was tested. Which inhibition did it give?
The inhibition was 73.1% (active).

For `CC(C)CCOc1ccc(C(=O)C[N+]2(C)CCOCC2)cc1`, which inhibition is on record?
The inhibition was 95.7% (active).

For `C[N+](C)(C)CCNC(=O)c1cc[n+](Cc2ccccc2)c(/C=N/O)c1`, which inhibition is on record?
The inhibition was 52.7% (active).

For `C[n+]1ccc(C(=O)NCc2ccccc2)cc1`, which inhibition is on record?
The inhibition was 63% (active).

Which inhibition does the source give for `CC(/C=C/c1ccccc1)=N\NC(=O)C1CC1(C)c1ccccc1` (centres undefined) here?
Its inhibition is -0.43% (inactive).

For `COCCCn1c(Cc2csc(Nc3cccc(Cl)c3)n2)nnc1SCC(=O)OC1CCCCC1`, which inhibition is on record?
Its inhibition is 72.2% (active).

`O=C(COC(=O)c1cnc(Cl)c(Cl)c1)NCc1ccco1` was tested. Which inhibition did it give?
Its inhibition is 19.3% (active).

With `COc1ccccc1-c1noc(CSc2nc(C)cc(=O)[nH]2)n1` as the compound, how does the inhibition read?
The inhibition was 36.8% (active).

Which inhibition does the source give for `CC(C)c1ccc(/C=C2\NC(=O)NC2=O)cc1` here?
Its inhibition is 67.7% (active).

`CCOC(=O)c1ccc(NC(=O)CSc2ncccn2)cc1` was tested. Which inhibition did it give?
Its inhibition is 59% (active).

With `CCS(=O)(=O)c1ccc(-c2cccc(NC(=O)c3ccc(Br)o3)c2)nn1` as the compound, how does the inhibition read?
The inhibition was -5.47% (inactive).

`CCn1c(SCC(=O)Nc2cccc(F)c2)nnc1-c1cc2cc(Br)ccc2o1` was tested. Which inhibition did it give?
Its inhibition is 68.4% (active).

Which inhibition does the source give for `C[N+]1(CC(O)COc2ccccc2)CCN(C(=O)c2ccc([N+](=O)[O-])cc2)CC1` (centres undefined) here?
The inhibition was 74.8% (active).

Which inhibition does the source give for `Cc1cc(/C=N/NC(=O)CC2(C)OCCO2)c(C)n1-c1ccc(Cl)c(Cl)c1` here?
The inhibition was 0.39% (inactive).

Which inhibition does the source give for `COC(=O)C[n+]1cccc2ccccc21` here?
Its inhibition is 67.4% (active).

`O=C(CNC1CCCCC1)NCC1(c2ccccc2)CCCC1` was tested. Which inhibition did it give?
The inhibition was 29.8% (inactive).

With `CNc1ccc([N+](=O)[O-])cc1C(=O)O` as the compound, how does the inhibition read?
The inhibition was 0.63% (inactive).

With `COc1ccc(CCNC(=O)COC(=O)/C=C/c2cccs2)cc1OC` as the compound, how does the inhibition read?
Its inhibition is -7.13% (inactive).

`CC[n+]1c(C)n(-c2ccccc2)c2ccc(NC(C)=O)cc21` was tested. Which inhibition did it give?
The inhibition was 73.8% (active).

`COc1cc(/C=N\Nc2ccc([N+](=O)[O-])cn2)ccc1OCC(=O)O` was tested. Which inhibition did it give?
Its inhibition is 37.7% (active).

For `N#Cc1ncc(C(F)(F)F)cc1Oc1cccnc1`, which inhibition is on record?
The inhibition was -4.78% (inactive).

`CC[n+]1cc(C)ccc1/C=C/c1ccc(N(C)C)cc1` was tested. Which inhibition did it give?
Its inhibition is 58.4% (active).

For `CCCN1C2=C(C(=O)CCC2)C(c2ccc(O)c(Br)c2)C2=C1CCCC2=O`, which inhibition is on record?
Its inhibition is -5.86% (inactive).

For `C=CC1=C(C(=O)O)N2C(=O)[C@@H](NC(=O)/C(=N/OCC(=O)O)c3csc(N)n3)[C@H]2SC1`, which inhibition is on record?
Its inhibition is 76.3% (active).

With `CC(=O)Nc1ccc(Nc2cc(C)nc(Nc3ccc(NC(C)=O)cc3)n2)cc1` as the compound, how does the inhibition read?
Its inhibition is 48.6% (active).

Which inhibition does the source give for `N#Cc1ccsc1NC(=O)CN1CCN(S(=O)(=O)c2cc(Cl)ccc2Cl)CC1` here?
Its inhibition is 22.2% (inactive).

How did the inhibition turn out when `Cc1ccc(C(=O)N/N=C\c2cc(Br)c(Br)o2)cn1` was run?
The inhibition was 15.2% (active).

How did the inhibition turn out when `Cc1nnc(N/N=C/c2ccccn2)[nH]c1=O` was run?
The inhibition was -1.88% (inactive).

With `COc1cccc(NC(C)=[N+](C)CCNS(=O)(=O)c2ccc(Cl)cc2)c1` as the compound, how does the inhibition read?
The inhibition was 29.4% (inactive).

How did the inhibition turn out when `O=C1c2oc3ccccc3c(=O)c2C(c2cccc(O)c2)N1c1ccccn1` (centres undefined) was run?
Its inhibition is -9.88% (inactive).
